Assay outcomes as filed in PubChem.
Pf Dd2 growth – Plasmodium falciparum Dd2 growth inhibition. Potency, µM (doses to about 28.9 µM), actives largely listed as inhibitors. P. falciparum Dd2 growth, SYBR Green, 72 h. actives 4.3% (n = 120,000); active means well fitted inhibition curve with a large enough effect; further: nearly all actives have a fitted effect of over 65% in size
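Infected erythrocytes (Dd2, 0.3% parasitemia, 2.5% hematocrit final) are added to compound in RPMI-1640/Albumax II medium, grown 72 h at 37C in low oxygen, then lysed with saponin/Triton-X containing SYBR Green and read by fluorescence.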
Numbers stand for hits; 0 = inactive; [ ] = remark or other dose. Many of the other results were omitted from the sample, so hits are more common in it than they were.

SMILES	Pf Dd2 growth
CCCC1=Nc2cc(C(=O)NCc3ccccc3)ccc2Sc2ccccc21	11.2µM
Cc1ccc(C(=O)NC2CCCN(c3cc(-c4ccc(Cl)cc4)[nH]n3)C2)cn1 (stereo not given)	0
COCCNS(=O)(=O)c1cc(C(=O)O)cc(-c2cccc(C(C)N(C)C)c2)c1 (stereo not given)	0
COC(=O)c1scc(-c2ccc(C)cc2)c1S(=O)(=O)N1CCN(c2ccccc2)CC1	0
COc1cc2c(C(=O)N3CCN(c4cccc(C(F)(F)F)c4)CC3)cn(CC(C)C)c(=O)c2cc1OC	8.9µM
CCCNC(=O)C(NC(=O)c1ccccc1)C1CCN(C(=O)c2ccccc2F)CC1 (stereo not given)	0
COc1cc2c(cc1OC)C(CNC(=O)c1ccco1)N(C(=O)Nc1cccc(F)c1)CC2 (stereo not given)	0
O=C(C1CCCC1)N1CCN(C(=O)N2CC3CC(C2)[C@H]2CCCC(=O)N2C3)CC1 (stereo not given in full)	0
CCOc1ccc(Nc2nc(Nc3ccc(OCC)cc3)nc(N3CCOCC3)n2)cc1	0
COc1cccc(C(=O)N2CCC3(CC2)N=C(c2cccc(Br)c2)NO3)c1	0
CCOc1ccc(C(O)Cn2ccn3nc(-c4ccccc4C)cc3c2=O)cc1 (stereo not given)	13µM
Cc1cccc(-n2ncc(C(=O)N3CCN(Cc4ccccc4)CC3)c2C2CCN(C(=O)OC(C)(C)C)CC2)c1	7.94µM
Cc1ccc(NC(=O)C2CCN(S(=O)(=O)c3cccc4nsnc34)CC2)cc1	0
CCOc1cccc(CN2CCC3(CC2)CC(O)CCO3)c1 (stereo not given)	0
Cc1ccc(C(=O)N2CCC(Cn3c(C)cnc3C3CCC3)CC2)cn1	0
NC(=O)NCCN1CCCC(N2CCN(c3cccc(C(F)(F)F)c3)CC2)C1 (stereo not given)	0
FC(F)(F)c1cccc(N2CCN(Cc3nnc(-c4ccccc4)o3)CC2)c1	0
CCn1ncc(C(=O)N2C[C@@H](COc3ccccc3)[C@H](C(N)=O)C2)c1C	0
Cc1ccc(N(CC(=O)NCc2ccc(F)cc2)S(=O)(=O)c2c(C)nn(C)c2C)cc1	0
Cc1nc2c(NS(=O)(=O)c3ccc(Cl)cc3)cccn2n1	0
COCCN(Cc1ccc(C)cc1)Cc1ccc(C#N)cc1	0
CC(NC(=O)c1ccc(Cn2c(SCc3ccccc3)nc3cccnc32)cc1)c1ccccc1 (stereo not given)	0
Cc1ccc(C(=O)N2CCCC3(CCNCC3)CC2)cc1Cl	0
COc1ccccc1N1CCN(c2ncnc3c2c(-c2ccccc2)cn3-c2cccc(Cl)c2)CC1	0
O=C(Nc1cccc(Cl)c1)N1CCC(n2cnnc2C2CC2)C1 (stereo not given)	0
SMILES	Pf Dd2 growth
Cc1ccc(-c2[nH]c3ccccc3c2SCCNC(=O)c2ccc(S(=O)(=O)N(C)C)cc2)cc1	8.9µM
CCC(C)NC(=O)c1ccc2c(c1)N(Cc1ccccc1)C(=O)c1ccccc1S2(=O)=O (stereo not given)	3.16µM
CCOC(=O)c1cn(C2CN(S(=O)(=O)Cc3ccc(Cl)cc3)C2)nn1	0
O=C(c1ccc(F)c(F)c1)N1CCC2(CC1)NC(=O)N(Cc1ccccc1)C2=O	0
Cc1ccc(NC(=O)Cn2cc(S(=O)(=O)Cc3cccc(Cl)c3)c3ccccc32)cc1C	0
Cc1ccc(Cl)cc1NC(=O)C1CCN(c2nnc(C)c3c(C)n(-c4ccccc4)nc23)CC1	0
Cc1ccc(NC(=O)Cn2c(N3CCCCC3)nc(C)c(C)c2=O)cc1	0
Cn1ncc(N2CCCC(CC(=O)O)C2)cc1=O (stereo not given)	0
Cc1ccc(-n2nc(C(=O)NCCc3cccc(C)c3)c3c4ccccc4n(C)c3c2=O)cc1	0
CCc1ccc(NC(=O)COc2ccc(-c3nnc4n3CCCC4)cc2)cc1	4µM
COc1ccccc1OC(C)C(=O)NCC1(N2CCOCC2)CCCCC1 (stereo not given)	0
COc1ccc(Cn2c(SCc3ccc(C(=O)NCc4ccc(C)cc4)cc3)nc3cccnc32)cc1	10µM
CN(CCc1ccccn1)C(=O)C1CCCN(S(=O)(=O)c2ccccc2)CCC(=O)NCC1 (stereo not given)	0
COc1ccc(C2Cn3nnc(-c4noc(C5(c6ccccc6)CC5)n4)c3CO2)cc1 (stereo not given)	0
Cc1ccc(NC(=O)Cn2c(C)cc3nc4n(c(=O)c32)CCCC4)c(Cl)c1	0
Cc1cc2cc(-c3c(C)noc3C)nc(N(C)C)c2o1	0
COc1ccc(CCNC(=O)c2ccc3[nH]c(C)c(C)c3c2)cc1OC	0
CC(=O)N1CCc2nn(CC(=O)Nc3cccc(Br)c3)c(=O)cc2C1	0
Cc1ncccc1C(=O)N1CC(Oc2ccc(-c3nc(-c4ccccc4)no3)cc2)C1	0[5.79 µM]
Cc1ccc(CN2CCC[C@H]2c2nc(-c3ccc(OC4CCCCC4)nc3)no2)cc1	0
Cc1ccn2c(Nc3ccc4c(c3)OCCO4)c(-c3ccc(Cl)s3)nc2c1	0
COc1ccc(NC(=O)Cn2c(=O)n(CC(=O)NCCc3ccccc3)c(=O)c3ccccc32)cc1	0
COc1ccccc1N1CCN(c2ncc3c(n2)CCN(Cc2ccc(C)s2)C3)CC1	0
O=C1c2[nH]nc(-c3ccccc3)c2C(c2ccccc2)N1c1cccc(C(F)(F)F)c1 (stereo not given)	0
Cc1ccccc1Nc1c(-c2c[nH]c3ccccc23)nc2ccc(Cl)cn12	0
SMILES	Pf Dd2 growth
CC(=O)c1cc(CN2C[C@H]3CC[C@@H]2CN(S(=O)(=O)N(C)C)C3)n(C)c1	0
CNC(=O)[C@@H]1CN(S(=O)(=O)c2cc(F)ccc2F)C[C@H]1COC	0
CN1C(=O)c2[nH]nc(-c3ccc(F)cc3)c2C1c1cccc(O)c1 (stereo not given)	0
CCC(=O)N[C@@H]1CN(Cc2ccccc2)C[C@H]1CN(C)C	0
O=C(NC1CCCCCC1)C1CCN(c2cn[nH]c(=O)c2)C1 (stereo not given)	0
COc1cccc(CCC(=O)NC(C)C(=O)N2CCN(c3ccccn3)CC2)c1 (stereo not given)	0
C[S+](=O)([O-])N1Cc2ccccc2CC2(CCCCN2Cc2ccccc2)C1 (stereo not given)	0
COc1ccc(C(=O)N2CCC3(CC2)N=C(c2ccc(Cl)cc2)NO3)cc1	0
COc1cccc(CC(=O)Nc2ccc3c(c2)CN(Cc2ccccc2OC)C(=O)C(C)O3)c1 (stereo not given)	0
COc1cccc(CNC(=O)Cn2cccc2-c2nc(-c3ccccc3)no2)c1OC	0
COc1cc2[nH]c(=O)n(CCCC(=O)N3CCN(c4cccc(C(F)(F)F)c4)CC3)c(=O)c2cc1OC	0
CCOc1ccc(NC(=O)c2cc(S(=O)(=O)NC3CCCCCC3)ccc2F)cc1	4µM
CC(C)CCNC(=O)c1cnc2c(c1)N([S+](=O)([O-])c1cccnc1)CCC2	0
N#Cc1cccc(NC(=O)N2CCC[C@@H](O)[C@H](NC(=O)c3ccc(OCc4ccc(F)cc4)cc3)C2)c1	5µM
Cc1ccccc1CN1Cc2nc(N3CCCC3)ccc2OCC1=O	10µM
Cc1ccc(CN2CC[C@H]3C(=O)NCCCCCCN(Cc4ccncc4)[C@@H]3C2)o1	0
Cc1ccc(Nc2c(-c3ccc(N4CCOCC4)cc3)nc3cccc(C)n23)cc1	0
C=CCNC(=O)c1ccc(-c2nnc3ccc(NC(=O)C4CCC4)cn23)cc1	3.16µM
COc1ccc(CN2Cc3[nH]cnc3C[C@H]2C(=O)N(C)Cc2ccccc2)c2ccccc12	5.6µM
CCOc1ccc(C2Cn3nnc(-c4nc(-c5ccc(OC)cc5)no4)c3CO2)cc1 (stereo not given)	0
CCCCN(C)CCCNC(=O)Cn1ncc2c3ccccc3n(Cc3cc(C)ccc3C)c2c1=O	0.447µM
CCN(Cc1ccccc1)Cc1c(O)ccc2oc(C)c(C(=O)Nc3ccccc3C)c12	1.1µM
COc1ccccc1Nc1cc(C(=O)NC2CCCC2)c2ccccc2n1	0
O=C(c1ccc(Cl)cc1)N1CCC2(CN[S+](=O)([O-])c3cccnc3O2)C1 (stereo not given)	0
